Experimental data from PubChem BioAssay AID720597 (Broad Institute, 2013).
Measured potencies and affinities stand elsewhere. Activity calls are given as the source filed them.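 Rule for the calls: active = fitted half-maximal dose no more than twice the top valid tested dose, for compounds that lower signal; inconclusive = fit invalid, or curve flat with activity between -70 and -30; inactive = potency past limit, curve flat within ±30, or signal increasing.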

molecular target: NAD-dependent protein deacylase sirtuin-5, mitochondrial (Homo sapiens) (UniProt Q9NXA8); experiment: SIRT5 deacylase inhibitors, dose response, biochemical, fluorescence imaging, cherry-pick, set 6 (AID 720597); details: Purified SirT5, succinyl-peptide-AMC/trypsin fluorescence; series mostly up to 15 µM;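 note: lower AMC signal can also come from blocking the trypsin step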
Sequence (Q9NXA8 whole entry, looked up): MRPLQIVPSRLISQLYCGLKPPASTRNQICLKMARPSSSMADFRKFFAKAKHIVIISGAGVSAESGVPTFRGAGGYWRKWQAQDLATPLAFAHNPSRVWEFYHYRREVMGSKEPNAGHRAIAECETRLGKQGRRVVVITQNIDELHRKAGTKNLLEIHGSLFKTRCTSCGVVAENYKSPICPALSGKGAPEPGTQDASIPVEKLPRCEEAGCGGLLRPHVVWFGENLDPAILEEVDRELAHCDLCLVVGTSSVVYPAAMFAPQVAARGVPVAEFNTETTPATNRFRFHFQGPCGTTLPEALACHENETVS

outcome, inactive:
COc1ccc(S(=O)(=O)Nc2ccc3c(c2)C(=O)N([C@@H](C)CO)C[C@@H](C)[C@@H](CN(C)Cc2ccc(Oc4ccccc4)cc2)O3)cc1
CCOC(=O)N(C)C[C@@H]1OCc2ccccc2-c2ccccc2C(=O)N([C@@H](C)CO)C[C@H]1C
C[C@H]1CN([C@@H](C)CO)S(=O)(=O)c2ccc(C#Cc3ccc(F)cc3)cc2O[C@@H]1CN(C)S(=O)(=O)c1ccc(F)cc1
COc1ccccc1NC(=O)N[C@@H]1CC[C@H](CCNS(=O)(=O)c2ccc(Cl)cc2)O[C@@H]1CO
C[C@@H]1CN([C@H](C)CO)C(=O)c2c(c3ccccc3n2C)-c2ccccc2CO[C@@H]1CN(C)Cc1cccc2c1OCCCO2
CN(C)CC(=O)N1[C@H](CO)[C@@H](c2ccccc2)C12CN(C(=O)C1CCCC1)C2
Cc1noc(C)c1NC(=O)Nc1cccc2c1O[C@H](CN(C)Cc1ccc(Oc3ccccc3)cc1)[C@H](C)CN([C@@H](C)CO)C2=O
O=C(C[C@H]1CC[C@H](NC(=O)C2CCC2)[C@H](CO)O1)NCc1ccccc1Cl
CS(=O)(=O)N(CC(=O)NC1CCCCC1)c1cccc(F)c1
C[C@@H]1CN([C@@H](C)CO)C(=O)Cc2cc(NC(=O)CCCCCC(=O)Nc3ccccc3N)ccc2O[C@@H]1CN(C)Cc1ccc(Oc2ccccc2)cc1
O=C(O)[C@@H]1[C@@H](CO)[C@@H]2Cn3c(ccc(-c4ccccc4F)c3=O)[C@@H]2N1Cc1ccccc1
